Data on 56 compounds can be found in ChEMBL document CHEMBL3988442, “University of Dundee, Small-Polar-MMV Screening Library” (2021).

Screen size: about 69,000 compounds; about 950 (1.4%) showed an effect of 50% or more. The entries come from a sample that favours strong results as a whole.

In the test the test system is Mycobacterium tuberculosis. The test can be described thus: Cornell M. t heat shock assay. Also: in the data most compounds retested in dose-response had high values. The class given is functional, organism-based. On the set-up: dose or concentration left out as unconfirmed.
For `Cc1cc(C)c(N(CC(O)CNCc2ccco2)S(C)(=O)=O)c(C)c1.O=C(O)c1ccccc1` (stereo unspecified), the “Percent Effect” value is listed as 18.07%. With `Cc1ccc(CN2CC[C@H]3OCC[C@@H](C(=O)NC4CC4)[C@@H]3C2)o1.O=C(O)C(F)(F)F`, the “Percent Effect” value is listed as -2.405%. Consider `CC(=O)N1CCC2(CC1)CN(C(=O)[C@@H]1CSCN1)c1ccc(Cl)cc12.O=C(O)C(F)(F)F`, for which the “Percent Effect” value is 52.14%. On to `CCc1n[nH]c(C(=O)NCCn2nccc2C)c1C`, for which the “Percent Effect” value is reported as 66.56%. `COCCN1CCC2(CC1)CN(C(=O)c1ccccc1)CCO2.O=C(O)C(F)(F)F`: the “Percent Effect” value is on record as -8.433%.

On to `Cc1nonc1OCCNc1ncnc2sc3c(c12)CCNC3`, for which the “Percent Effect” value was 19.66%.

Consider `O=S(=O)(CCN1CCCC1Cn1cccn1)c1ccccc1` (stereo unspecified), for which the “Percent Effect” value is listed as 15.63%. The value for `CC(=O)N1CCN(C(=O)c2ccc(-c3cccc(C)c3)[nH]c2=O)CC1` was 14.72%; that for `COCCNC(=O)Cn1c(C)cc2nc(SC)n(CC(C)C)c(=O)c21` was -7.488%; that for `Cc1cccc(CN2CCCn3c(nnc3Cn3cccn3)C2)n1.O=C(O)C(F)(F)F` was -30.89%.

`Cl.O=C(Nc1nc2c(s1)CNCC2)C1CC1`: the “Percent Effect” value is given as 12.02%.

Turning to `Cc1cc(NC(=O)C(C)Nc2cccc(COCc3ccco3)c2)on1` (stereo unspecified), the “Percent Effect” value was determined as 4.042%.

In the case of `COCCN(Cc1ccccn1)Cc1sccc1C`, the “Percent Effect” value came out at -13.89%. The value for `COc1cc(C(=O)Nc2cn[nH]c2)ccc1C` was -19.45%.

As to `CC(=O)N1CCCC2(C1)CN(C(=O)c1ccncc1)CCO2` (stereo unspecified), the “Percent Effect” value is recorded as -1.478%. The value for `O=C(O)C(F)(F)F.O=C(O)C(F)(F)F.c1cncc(CN2CC[C@H]3O[C@@H](COCC4CCOCC4)CC[C@H]32)c1` was -5.632%; that for `O=C(NC1CC1)C1=CC2(CCN(CC3CC3)CC2)c2ccccc21.O=C(O)C(F)(F)F` was -12.48%; that for `Cc1noc(C)c1CN1CCO[C@H]2CN(Cc3nccn3C)C[C@H]21.O=C(O)C(F)(F)F.O=C(O)C(F)(F)F` was -6.105%. For the compound `CCc1c(C(=O)N2C[C@H]3CC[C@@H]2CN(c2cnccn2)C3)csc1C`, the “Percent Effect” value is listed as -16.87%. The value for `CCOC(C)C(=O)NCCNS(C)(=O)=O` (stereo unspecified) was 69.12%; that for `O=C(c1ccccc1)N1CC[C@H]2C[C@@H](c3nnc(C4CC4)o3)O[C@@H]2C1` was 48.55%. As to `Cn1cnc2c1CCN(Cc1csc(-c3ccc(F)cc3)n1)C2`, the “Percent Effect” value worked out at 1.572%. In the case of `COc1c(CNC(c2cccc(F)c2)c2nccn2C)c(C)nn1C` (stereo unspecified), the “Percent Effect” value is given as -20.66%.

As to `Cn1c(CCN2CCN(CCc3ccccc3)CC2)nc2ccccc21`, the “Percent Effect” value was 5.82%.

Turning to `CN1Cc2cc(F)ccc2N(CC(O)C(F)(F)F)CCC1=O` (stereo unspecified), the “Percent Effect” value was 54.29%. The value for `Cc1cc(NC(=O)c2ccc(C)c(F)c2)[nH]n1` was 1.383%; that for `COc1ccccc1NC(=O)N1CCCC1c1ccco1` (stereo unspecified) was 40.09%.

Take `CN(CCc1ccccn1)S(=O)(=O)N1CCCC1c1ccco1` (stereo unspecified): the “Percent Effect” value came out at 16.77%.

For the compound `CCCc1cc(NCCn2cccn2)n2ncnc2n1`, the “Percent Effect” value is 8.061%. The value for `CC(=O)N1N=C(c2ccccc2)OC1C(=O)NCCC1=CCCCC1` (stereo unspecified) was -12.6%; that for `CCCc1nc(CNCC2CCCN2c2cccnn2)cs1` (stereo unspecified) was 2.805%; that for `O=C(O)C(F)(F)F.O=C(O)C(F)(F)F.O=C(O)C(F)(F)F.c1cnn(C[C@@H]2C[C@@H]3CN(CC4CC4)CC[C@@H]3N2c2nccs2)c1` was -5.195%. In the case of `N#Cc1nc(COc2ccc3c(c2)OCO3)oc1NC1CCCCC1`, the “Percent Effect” value was 5.438%.

On to `CCCS(=O)(=O)NCCn1ccc(-c2cccs2)n1`, for which the “Percent Effect” value was -4.478%. The value for `CNC(=O)N1C[C@H]2C[C@H](C(=O)Nc3cccnc3)[C@@H](C1)O2.O=C(O)C(F)(F)F` was -3.973%; that for `CC(=O)Nc1nc(CN2CCCC2Cn2cncn2)cs1` (stereo unspecified) was -13%. Turning to `CC(=O)N1CCN(Cc2ccc(C)o2)CC2(CC(=O)N(C)C2)C1.O=C(O)C(F)(F)F` (stereo unspecified), the “Percent Effect” value was -2.414%.

On to `COc1ccc(OC)c([C@@H]2N[C@H](c3nccs3)Cc3ccsc32)c1`, for which the “Percent Effect” value was 6.308%. Consider `Cc1cc(C)n(CC2CCCN2Cc2ncc(C(C)(C)C)o2)n1` (stereo unspecified), for which the “Percent Effect” value was determined as 52.86%.

On to `CCCc1nc(CNC(C)Cn2cccn2)cs1` (stereo unspecified), for which the “Percent Effect” value is on record as 69.81%. The value for `Cn1cc(N2CCC3(CCCN(Cc4ccc(F)cc4)C3)C2=O)cn1.O=C(O)C(F)(F)F` (stereo unspecified) was -14.44%; that for `Cc1nn(C)c2nc(-c3ccccn3)nc(NC[C@@H]3CCCO3)c12` was 93.55%.

With `O=C(CC1CC2(CCN(CC3CC3)CC2)c2ccccc21)NC1CCC1.O=C(O)C(F)(F)F` (stereo unspecified), the “Percent Effect” value is -33.11%. The value for `CC(C)N1CCO[C@H]2CN(C(=O)c3ccccn3)C[C@H]21.O=C(O)C(F)(F)F.O=C(O)C(F)(F)F` was -26.06%; that for `O=C(Nc1ccccc1)[C@H]1C[C@@H]2CN(S(=O)(=O)C3CC3)C[C@H]1O2` was 2.732%. The value for `Cn1cc(CN2Cc3c(cnn3C)C(COCC3CC3)C2)cn1.O=C(O)C(F)(F)F.O=C(O)C(F)(F)F` (stereo unspecified) was -38.19%; that for `CN(C)[C@@H]1CCN(C(=O)c2ccccn2)[C@H]1Cc1cnn(C)c1` was 76.59%; that for `CCc1ccc(CN2CC[C@H]3[C@H]2CC(=O)N3Cc2cccc(C)n2)o1.O=C(O)C(F)(F)F.O=C(O)C(F)(F)F` was -1.259%. In the case of `CCc1noc(CS(=O)(=O)Cc2ccccc2C)n1`, the “Percent Effect” value was found to be 31.56%. Take `Cc1cnn(CCNCc2csc(-c3ccccc3)n2)c1`: the “Percent Effect” value came to 104.4%. The value for `O=C(N[C@H]1CN(Cc2ccsc2)[C@@H]2CCCO[C@H]12)C1CC1.O=C(O)C(F)(F)F` was 2.811%; that for `CCCN(C(=O)c1cnccn1)c1nc2c(s1)CCc1c-2cnn1C` was -8.207%; that for `CSc1ncccc1C(=O)Nc1ccc(Cn2ccccc2=O)cc1` was 5.912%. With `CS(=O)(=O)N1CCN(c2ccc3ccc(C(=O)NC4CC4)cn23)CC1`, the “Percent Effect” value is 20.39%. As to `COc1cccc(N2Cc3nc(=O)n(Cc4cccc(F)c4)n3C2=O)c1`, the “Percent Effect” value is listed as 19.15%. The value for `CN1CCN(C(=O)c2cnsn2)c2cc(F)ccc21` was 57.04%.
